# From PubChem
# Pf growth 96h: P. falciparum growth inhibition at 96 hours; P. falciparum luciferase reporter growth, 96 h; AID 504834; Potency, µM (series often up to 28.7 µM), without a hit: top-dose activity change, negative = inhibition, most hits filed as inhibitors; 6.9% of 320,000 active; also: potency is read from the fitted curve at half-maximal effect; % is scaled to controls: 0 for no effect and ±100 for the full control effect
#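 Parasite growth measured via integrated firefly luciferase reporter in P. falciparum. Infected erythrocytes at 2% hematocrit, 0.05% parasitemia final were treated 96 hours at 37 C under 5% CO2, and luminescence was read.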
# Cycloheximide cs: counter-screen for Shiga toxin inhibitors: cycloheximide protein synthesis inhibition | cell reporter, cycloheximide protein synthesis inhibition counterscreen | max response, % | 12% of 300,000 active | AID 2314; in the data active = max response mostly above about 13%, no sharp cut-off; inactive = mostly below about 14%; also: read at 38.3 µM for the half of the compounds with a filed dose; 0% is about no effect
# Shiga inhibitor: Shiga toxin inhibition; Vero cells, Shiga toxin protein synthesis inhibition reporter; inhibition, % at 38.7 µM; 9.2% of 290,000 active; in the data active = inhibition mostly above about 28%, no sharp cut-off; inactive = mostly below about 43%; also: 0% is about no effect
# Pf growth 48h: P. falciparum growth inhibition at 48 hours (one generation). Potency, µM (series often up to 28.7 µM), inactives show at the highest dose activity change, negative = inhibition, hits mostly inhibitors. 5.9% of 310,000 active. P. falciparum luciferase growth in erythrocytes, 48 h. AID 504832; also: potency is read from the fitted curve at half-maximal effect; % is scaled to controls: 0 for no effect and ±100 for the full control effect
#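 Firefly luciferase activity from engineered P. falciparum reports growth; inhibitors lower the luminescent signal. Cultures contained 2% hematocrit erythrocytes at 0.1% final parasitemia.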
# Sm TGR inh: inhibitors of Schistosoma mansoni thioredoxin glutathione reductase. Q962Y6. purified TGR, DTNB reduction, TNB absorbance 405 nm. Potency, µM (series often up to 114 µM), without a hit: at the highest dose activity change, negative = inhibition, most hits filed as inhibitors. 3% of 360,000 active. AID 485364; also: potency is read from the fitted curve at half-maximal effect; % is scaled to controls: 0 for no effect and ±100 for the full control effect; nearly all actives have a fitted effect of over 60% in size
#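 First, TGR (20 nM dispensed) and NADPH were mixed with compound. Second, a 15 min room-temperature incubation followed. Third, further NADPH and then DTNB were added to start the reaction. Finally, TNB absorbance was monitored kinetically.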
# NS1 function inh: inhibitors of influenza NS1 protein function; Potency, µM (highest dose often 46.1 µM), for the others: at the highest dose activity, positive = more growth; 0.4% of 270,000 active; calls by dose curve; also: potency is read from the fitted curve at half-maximal effect; actives are rising curves; nearly all actives have a fitted effect of over 50% in size
#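 Compounds were scored for reversing the slow growth caused by influenza A NS1 in S. cerevisiae, measured by optical density at 600 nm. Assay medium contained 2% galactose at pH 6.0; NS1-free yeast of the same strain were the positive control.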
# * = called active by the depositor; i = inactive; ? = inconclusive; . = not tested or not shown; [ ] = dose if it differs, or a comment. Hits are enriched below; roughly 21% of the tested compounds scored in any of these assays. Unless noted, calls follow the shape of the dose curve; as a rule, active = well fitted curve in the direction sought with a large enough effect; inconclusive = small, poorly fitted or top-dose-only effect, or another doubt; inactive = no such curve, though single readings can be large; an effect the other way counts as inactive or inconclusive.
SMILES,Pf growth 96h,Cycloheximide cs,Shiga inhibitor,Pf growth 48h,Sm TGR inh,NS1 function inh
O=C(NC1C(=O)NNC1c1ccccc1)c1ccc(F)cc1 (stereo not drawn),20%,29*,88*,37%,7%,-2%
CN1CCN(c2ccc(NC(=O)c3ccc4c(c3)OCCO4)cc2)CC1,-3%,36*,81*,100%,.,5%
O=C1[C@H]2[C@@H](c3ccc(F)cc3)N3C(=O)N(c4cccc(Br)c4)C(=O)[C@@]3(Cc3ccccc3)[C@H]2C(=O)N1C1CCCCC1,?,.,.,4.1µM*,4%,.
Cc1ccc(/C=c2/sc3n(c2=O)CCCN=3)o1,218%,35*,60*,221%,11µM*,-12%
CCn1nc(C)cc1C(=O)N(C)C1CCCN(Cc2ccccc2F)C1 (stereo not drawn),?,-2,-3,28%,-22%,15%
CCC(=O)Nc1cccc(C2=NN(c3ccccc3)C(c3ccc(OC)cc3)C2)c1 (stereo not drawn),13µM*,2,-15,?,8%,4%
O=C(CSc1nnc(-c2ccc(F)cc2)o1)N1CCCC1,?,16*,34,84%,-10%,3%
c1ccc(N2CCN(c3nc4cc5c(cc4s3)OCCO5)CC2)cc1,?,84*,95*,173%,-12%,2%
COc1ccc(CN2CCCC(CO)(Cc3ccc(F)cc3)C2)c(OC)c1OC (stereo not drawn),12µM*,1,-4,-17%,-31%,0%
COc1cc(NC(=O)Nc2cccc3cccnc23)cc(OC)c1OC,-21%,16*,26,?,34%,-35%
CC(=O)c1c(C(C)=O)c(C)n(Cc2ccccc2)c1C,.,-3,1,-26%,2%,-7%
Cc1nn(C)cc1C(=O)NNC(=S)Nc1ccccc1,i,17*,21,210%,2%,4%
O=C(Nc1cccc(Cl)c1Cl)c1ccncc1,.,12,30,0%,6%,-8%
Cc1cc(C)c(NC(=O)Cn2c(=O)n(Cc3ccco3)c(=O)c3ccccc32)c(C)c1,6%,1,1,13µM*,-20%,1%
Brc1ccc2nc(SCCOc3ccccc3)[nH]c2c1,.,.,.,.,-1%,.
COc1ccc(N2C(N)=C(C#N)C(c3ccsc3)C3=C2CCCC3=O)c(OC)c1 (stereo not drawn),3.7µM*,6,7,?,0%,25%
Cc1ccc(S(=O)(=O)NC(C(=O)O)c2ccccc2)cc1 (stereo not drawn),?,0,-6,8%,8%,5%
Cc1ccccc1NC(=O)c1ccc(-c2ccc(Cl)cc2Cl)o1,40%,21*,41,.,-11%,-66%
CN(c1ccc(C(=O)NCc2ccncc2)cc1)S(=O)(=O)c1ccc(Cl)cc1,0%,-1,-9,23%,0%,0%
Cc1ccccc1C(=NC(=O)c1ccccc1)c1ccccc1,6.6µM*,-2,23,8.3µM*,21%,-51%
COc1ccc(-c2nc(SCC(=O)Nc3cc(C)on3)n[nH]2)cc1,.,3,29,29%,-6%,0%
CCc1cccc(NC(=O)c2ccc3c(c2)c(C)c(C)n3Cc2ccc(F)cc2)c1,.,.,.,.,9%,.
Cn1nnnc1SCc1nnc(-c2ccc(Cl)cc2)o1,.,29*,56*,26%,-1%,2%
Cc1ccc(C(=O)COC(=O)c2cn3ccccc3n2)cc1,48%,42*,i,75%,-5%,1%
COc1ccc(/C=N/NC(=O)c2nn(C)cc2Br)cc1CSCc1ccco1,-6%,31*,38*,-12%,?,0%
SMILES,Pf growth 96h,Cycloheximide cs,Shiga inhibitor,Pf growth 48h,Sm TGR inh,NS1 function inh
CC1CCN(C(=O)COC(=O)C23CC4CC(CC(O)(C4)C2)C3)CC1,82%,.,.,32%,-7%,.
CC(C)C(c1nnnn1C1CCCCC1)N1CCc2ccccc21 (stereo not drawn),.,-3,-2,12µM*,-13%,8%
COc1ccc(N2C(=O)[C@H]3CCC=C[C@H]3[C@@H]2c2ccccc2Br)cc1,.,1,i,.,.,.
Cc1ccccc1C(=O)Nc1cccc(OCc2cc(=O)n3c4c(sc3n2)CCCC4)c1,.,.,.,.,-10%,.
O=C(CNC(=O)c1cccs1)OCc1ccc(Br)cc1,-5%,-1,15,24%,-6%,-31%
NCCOC[C@H](N)C(=O)O,.,.,.,.,.,-6%
COc1ccc(-c2ccc(OC)c(C3C4C=CCC(C)C4C(=O)N3Cc3ccccc3)c2)cc1OC (stereo not drawn),.,5,-3,.,.,.
C=CCOc1cccc(C2C(C(=O)c3ccco3)=C(O)C(=O)N2Cc2ccco2)c1 (stereo not drawn),11%,1,17,5%,32µM*,8%
Cc1ccc(S(=O)(=O)Nc2ccc(Oc3cccnc3)nc2)cc1,-1%,-3,-9,10%,1%,-8%
O=C(CN1C(=O)C2CCCCN2c2ccc(C(=O)N3CCCC3)cc21)NCc1cccc(F)c1 (stereo not drawn),.,.,.,.,-2%,.
Cc1csc(SCC(=O)Nc2oc(C)c3c(C)n[nH]c(=O)c23)n1,3%,.,.,10%,-17%,.
CN(C)CCCNC(=O)/C(=N\O)c1ccccc1,.,1,-15,6%,-3%,8%
Cn1c(SCC(=O)NC2CCCCC2)nnc1-c1cc2cc(Cl)ccc2o1,.,1,4,.,3%,-1%
O=C(CSc1nnc(-c2cc3ccccc3cc2O)n1Cc1ccco1)N1CCc2ccccc2C1,1.7µM*,-2,-24,.,?,0%
C=C1C(=O)C=C2CN(C(=O)c3ccccc3)[C@@](Cc3ccc(F)cc3)(C(=O)OC)[C@@H]12,?,-11,-31,?,10µM*,5%
O=C(Nc1cccc(NC(=O)c2ccccc2Cl)c1)c1ccco1,8%,-1,-12,11%,-4%,14%
COc1cc(OC)cc(-c2nnc(NC(=O)CCS(=O)(=O)c3ccccc3)o2)c1,5%,.,.,-3%,32µM*,.
C#CCOCCOCCOCCNc1nc(N2CCN(C(=O)Cn3cc(CCCN=C(N)N)nn3)CC2)nc(N2CCN(C(=O)[C@H](CCCCN)n3cc(CCC(=O)O)nn3)CC2)n1,?,.,.,-25%,-7%,.
CCN(CC)S(=O)(=O)c1cccc(NC(=O)/C=C/c2ccc([N+](=O)[O-])cc2)c1,?,-2,-22,-1%,-11%,27%
O=C(C[n+]1ccccn1)c1ccccc1,?,15*,40*,10%,-11%,?
COC(=O)c1nnn(-c2cccc(C)c2)c1N,.,.,.,.,1%,.
Cn1c(C(=O)NCc2ccc3c(c2)OCO3)cc2sccc21,.,7,4,.,12%[11.4 µM],-2%
Cc1ccccc1OCC(=O)Nc1ccc(C(=O)OCc2cc(=O)n3ccsc3n2)cc1,.,.,.,.,-3%,.
Nc1nnc(SCc2ccccc2F)s1,71%,10,24,14%,6%,-53%
